ADAM10 inh = human ADAM10 inhibitors, primary screen, biochemical, QFRET, HTS; Disintegrin and metalloproteinase domain-containing protein 10 (Homo sapiens), O14672; recombinant ADAM10, EDANS/DABCYL FRET peptide cleavage, 3 h; inhibition, % at 7 µM; 0.62% of 370,000 active; AID 720582, 2013;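 active = inhibition above a per-campaign cutoff equal to the mean of compounds falling between control-based bounds plus 3 SD, cut at about 20% in these data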;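 also: 0% = DMSO wells while the 100% control is not disclosed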
Target sequence (O14672 214-748 limits assumed): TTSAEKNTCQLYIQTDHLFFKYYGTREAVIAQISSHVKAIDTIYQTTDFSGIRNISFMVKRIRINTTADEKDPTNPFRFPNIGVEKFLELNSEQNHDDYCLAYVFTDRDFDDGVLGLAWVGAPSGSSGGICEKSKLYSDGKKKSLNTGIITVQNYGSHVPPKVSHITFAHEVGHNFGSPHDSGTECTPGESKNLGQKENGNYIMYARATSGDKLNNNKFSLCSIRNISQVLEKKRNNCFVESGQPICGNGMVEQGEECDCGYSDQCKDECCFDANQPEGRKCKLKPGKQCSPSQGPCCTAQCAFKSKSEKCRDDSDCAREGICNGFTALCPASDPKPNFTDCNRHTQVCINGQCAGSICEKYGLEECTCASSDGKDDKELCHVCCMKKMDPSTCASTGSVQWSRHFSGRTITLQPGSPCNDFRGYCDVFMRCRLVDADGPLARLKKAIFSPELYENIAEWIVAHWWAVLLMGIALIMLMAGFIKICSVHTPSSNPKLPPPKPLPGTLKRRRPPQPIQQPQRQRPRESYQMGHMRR
ADAM17 inh = ADAM17 inhibitors, primary screen, biochemical, QFRET | inhibition, % at 6.95 µM | Disintegrin and metalloproteinase domain-containing protein 17 (Homo sapiens), P78536 | recombinant ADAM17, EDANS/DABCYL FRET peptide cleavage | AID 720648, 2013 | 0.83% of 370,000 active;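 active = inhibition above the mean of compounds lying between control limits plus 3 SD, set per campaign, cut at about 8.5% in these data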;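 also: 0% = DMSO-only wells as the low control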
AHR act = AHR activators, primary screen, cell-based, luminescence, luciferase reporter, human. 2.5% of 320,000 active. AHR-responsive luciferase reporter cells. Aryl hydrocarbon receptor (Homo sapiens), P35869. activation, % at 5 µM; in the data active = activation above about 47%;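 also: 0% = vehicle wells and 100% = reference agonist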
rCAG RNA binder = binders of r(CAG) RNA repeats, primary screen, biochemical, fluorescence; AID 651821, 2012; 1.3% of 370,000 active; inhibition, % at 3 µM; r(CAG) RNA repeat, TO-PRO-1 dye displacement fluorescence;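 active = inhibition above the plate cutoff, the mean of all test compounds on that plate plus 3 SD, cut at about 35% in these data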;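 also: 0% = DMSO alone and 100% = 100 µM mitoxantrone as full dye displacement; higher means more dye released from RNA so lower well fluorescence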
GRIN3A LBD mod = binders of NR3A ligand-binding domain, primary screen, biophysical, differential scanning fluorimetry, uHTS. Glutamate receptor ionotropic, NMDA 3A (GRIN3A) ligand-binding domain. NR3A LBD differential scanning fluorimetry, Tm shift; 0% = protein alone, 100% = glycine-bound protein. Tm shift relative to glycine control, % at 25 µM. 2.5% of 340,000 active. AID 1259313, 2017;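 active = melting temperature shift of at least 10% of the positive control shift, at one fixed dose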
proKLK7 act = proKLK7 zymogen activators, primary screen, biochemical, fluorescence intensity; purified proKLK7, EDANS-DABCYL substrate fluorescence; 100% is mature enzyme control, 0% vehicle; activation, % at 7 µM; 0.9% of 370,000 active; AID 652039, 2013;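 active = activation above the mean of all tested compounds plus 3 SD, computed per campaign excluding outliers beyond control limits, cut at about 13% in these data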
* = called active by the depositor; . = no result shown. An excerpt weighted towards active compounds, which were near 7% of everything screened.

SMILES	ADAM10 inh	ADAM17 inh	AHR act	rCAG RNA binder	GRIN3A LBD mod	proKLK7 act
N#Cc1c(N)nc2c(c1N)CC(=O)N2c1ccccc1-c1ccccc1	4.2	-6.1	6.5	-0.4	-0.8	0.4
Cc1ccc(C(=O)Nc2ccc3cn[nH]c3c2)cc1S(=O)(=O)N1CCCCC1	10.2	7.6	55.0*	4.5	-6.4	1.1
COC(=O)[C@]12C[C@H](CC(=O)N3CCSCC3)C(=O)N(Cc3ccc(Cl)cc3Cl)C1=C[C@H](C(C)(C)C)O[C@@H]2C	-2.3	-1.6	.	7.8	.	0.3
O=C(CSc1ccc(-c2ccc(F)cc2)nn1)NCCc1ccccc1	5.0	-0.4	0.7	2.3	-0.8	-0.6
CC1(C)CC2CN(Cc3ccccc3)S(=O)(=O)N2C1 (stereo not drawn)	1.0	0.3	.	.	.	.
Cc1cc(C)c(NC(=S)NC(NC(=O)c2ccccc2)C(Cl)(Cl)Cl)c(C)c1 (stereo not drawn)	1.1	-0.4	-0.5	8.0	5.6	-0.9
CN(C(=O)C1CCCO1)C1CCS(=O)(=O)C1 (stereo not drawn)	-0.4	-1.2	2.8	1.5	14.1*	-0.1
COc1ccc(CN(C(=S)Nc2ccccc2)C2CC(=O)N(c3ccccc3)C2=O)cc1 (stereo not drawn)	9.5	4.9	0.1	6.8	37.4*	-0.4
CCCCOc1ccc2c(c1)C(=O)c1cc(O)ccc1-2	15.7	3.2	1.4	21.8	34.1*	0.4
c1ccc(-c2nc3ccccc3c3nc4ccccc4n23)cc1	-183.1	-65.3	51.6*	5.8	-4.3	0.5
COc1ccc(OC)c2[nH]c(C(=O)N/N=C/c3ccccc3O)cc12	-6.4	-8.9	13.7	18.8	17.6*	-1.4
COc1cc(C(=O)Nc2ccc3c(c2)Cc2cc(NC(=O)c4cc(OC)c(OC)c(OC)c4)ccc2-3)cc(OC)c1OC	-7.2	-5.6	5.3	3.5	23.7*	1.4
Cc1ccc([C@H]2C(C(=O)O)=CC[C@@H](c3cccc(C)c3)N2S(=O)(=O)c2ccc(C)cc2)cc1	-1.8	-2.5	0.0	9.7	1.2	-0.2
CCC[C@H]1[C@@H](NC(=O)c2ccc(Cl)cc2)CC[C@@]23CCCN2C(=O)CCC[C@@H]13	-5.3	-5.1	.	.	.	.
O=C(COC(=O)c1cc([N+](=O)[O-])ccc1N1CCOCC1)NCCc1ccccc1	-5.8	-3.0	1.9	-7.2	15.9*	0.3
COCc1cc(N2CCNC[C@@H]2C)ccc1N1CCN(Cc2ccccc2)[C@H](C)C1	-12.0	-5.8	.	5.0	.	-0.4
COC[C@@H]1CCCN1c1ccc2c(c1)OCCCN(C1CC1)S2(=O)=O	-3.3	-3.5	.	2.2	.	0.3
O=c1cc(-c2ccccc2)nc2cc(-c3ccc(Br)cc3)[nH]n12	-7.2	-7.7	29.5	9.7	0.0	-1.1
Fc1ccc2nc(Nc3nc4c(F)cc(F)cc4s3)sc2c1	-90.9	-25.9	31.0	12.3	34.3*	-0.6
Cc1ccnc(NC(=O)c2sc3ccccc3c2Cl)c1	7.4	-0.1	11.8	3.0	-1.8	0.0
O=Cc1c(Nc2cccc(C(F)(F)F)c2)nc2ccccn2c1=O	-3.0	-5.1	31.7	4.4	2.2	1.2
O=C(c1ccc(F)cc1)c1cnc(Nc2ccccc2)s1	-4.1	-0.9	-0.8	4.1	-2.4	0.5
O=C(O)CCCCN1C(=O)C=CC1=O	3.9	-0.1	.	1.4	.	0.8
CCCCCCCSc1ncnc2[nH]ncc12	19.4	12.0*	.	-0.3	-11.6	0.1
CSc1ccccc1NC(=O)NCCCl	-9.4	-3.2	2.9	-1.6	242.5*	0.0
SMILES	ADAM10 inh	ADAM17 inh	AHR act	rCAG RNA binder	GRIN3A LBD mod	proKLK7 act
CCOC(=O)C1CCN(c2cc3c(cc2NC(=O)c2ccccc2Br)n(C)c(=O)n3C)CC1	-14.3	-7.1	1.8	-1.5	-4.3	2.7
CCCC1CCC2(CC1)CCC2OC(=S)NCc1cccc(F)c1 (stereo not drawn)	2.0	-0.9	.	.	.	.
COC(=O)C1=C(C)N(Cc2ccccc2C(F)(F)F)C(=NCc2ccccc2)NC1c1cccc(F)c1 (stereo not drawn)	-10.6	-2.4	.	4.1	.	-1.1
CC(=O)C1(C(=O)NCc2ccccc2)CC(c2ccccc2C(F)(F)F)=NO1 (stereo not drawn)	-0.4	-5.9	.	5.1	.	-0.4
CC1=NN(c2ccccc2)C(=O)/C1=C/c1ccc[nH]1	8.5	6.8	85.2*	6.3	17.2*	0.6
O=C(Nc1ccccc1Cl)OC1CC2CC1[C@H]1CCCCN1[C@H]2Cc1ccccc1 (stereo partly drawn)	-4.0	-6.2	.	6.0	.	0.0
CS(=O)(=O)c1ccc2nc(NC(=O)c3cc4ccccc4o3)sc2c1	-5.3	-1.9	1.2	8.5	26.4*	0.1
O=C(Nc1ccc2sccc2c1)c1ccc(Cl)s1	-9.7	0.8	43.0	5.4	23.4*	7.5
CCC1Oc2ccccc2N(CC(=O)NC2CCCCC2C)C1=O (stereo not drawn)	2.7	-0.8	1.6	-7.2	14.8*	0.7
CC(=O)c1c(C)[nH]c(-c2ccccc2)nc1=S	-8.9	-5.5	65.6*	-0.9	3.5	0.2
C=CCN(CC#Cc1ccccc1)Cc1ccc2c(c1)OCO2	-1.2	-2.6	.	0.6	.	-0.2
CC(OC(=O)CCCN=C1NS(=O)(=O)c2ccccc21)C(=O)c1ccccc1 (stereo not drawn)	-1.9	-4.0	58.9*	0.0	1.9	0.4
CC(C)c1cccc(-c2ccc3c(c2)S(=O)(=O)c2cccc(C(=O)O)c2C3=O)c1	1.7	0.8	2.7	13.4	24.2*	-0.1
Fc1ccc(Cn2ccc3ccc(-c4ccc5ccn(Cc6ccc(F)cc6F)c5c4)cc32)c(F)c1	-94.8	-28.3	.	27.8	.	-0.9
CCCc1nc2c3ccccc3ccn2c1Cc1cccc(F)c1	-113.8	-23.7	.	4.3	.	1.1
COc1ccc(/C=N/Nc2cc(C)nc(N3CCOCC3)n2)cc1	5.2	-0.4	6.9	-2.3	-1.3	-0.3
COCc1[nH]nc2c1C(c1ccccc1)NC2=O (stereo not drawn)	-4.5	0.3	.	2.1	.	0.0
